Source: the supplement of paper PMC6555819

Test system: RARa:RXR (NR concentration 270 nM, RXRa partner concentration 90 nM)
Assay: PBM binding z-score (relative to random genomic background probes); higher = stronger binding; sequences stand for … in GC…GCGATTGACAGCGTAGAATGAAGG
How it was run: (§1)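 Binding buffer was PBS pH 7.4 with 2% milk, 0.02% Triton X-100, 1 mM DTT, 0.2 mg/mL BSA and 0.4 mg/ml salmon testes DNA. In it, ligand-free nuclear receptor dimers were incubated 1 h on custom Agilent 4×180K protein-binding microarrays carrying double-stranded probes. Antibodies against each partner (one per run) detected binding, and z-scores were calculated against random background probes after regression normalization of scanned fluorescence.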

Row | Sequence | PBM binding z-score
1 | CCTACTGGGCCATTCAGAGGTCATTTATCATATG | 4.44
2 | CCGAGTAGCTTATGGGGCATTCAGGCAACGGTGA | -0.568
3 | CCTACTGGGCCATTTAGAGGTCATTGATCATATG | 4.46
4 | CGAACGAGGGCATGAGTTGGTAGCAAATGCCGAT | 0.384
5 | TATACAGGTTCAAAGGCCAGAGTACGAATGTCGA | 2.91
6 | CCGACTCGGGCAAGGTTACCATAACGCACAGCCA | 0.655
7 | CCTACCGGGCCACGAAAGGTCATTGATTCAGTGA | 5.36
8 | TGAATGAGGTTAAAGATCAGAGAACGTGGCGTCG | 3.32
9 | TCCGCTAGGTCAACGATGGTCAGCTAATCTGCTA | 1.69
10 | GCGACTGGGGCAAAGCAGGTTACCAAAAGGTTGG | 0.862
11 | CCTACTGGGCCATCAGGTAATTGATATCAACGTT | -0.328
12 | TCATATAAGTAAATGCTAGGTGAAAGTCCGATCT | 0.789
13 | CCGAGTAGGTTATGGGGCACTCAGGCAACGGTGA | 0.214
14 | TCTTGTAGATCATTAGAGGTTAAGAAAGTGCGCT | 1.89
15 | ATATGTAGGTTAAGGGTCATTGAGGTTGGTTCGC | 5.84
16 | ACTAGCAGGCCAAGGGGCACTCAAGATTAGTCCG | -0.0268
17 | TAGCCGAGGTCAGATCGGGCCAGTATACGCTATA | 3.81
18 | GCGACAGGGGCAAAGCAGGTTACCATAAGGTTGG | 1.19
19 | CCTTACGGGTCACTGATAGGTTATAGCATTTGGA | 4.43
20 | CCTACTGGGCCCCGAAAGGTCATTGATTCAGTGA | 5.15

Row | Sequence | PBM binding z-score
21 | ACTATTAGTTGACATAGGGCAACCGATACGACGC | 0.635
22 | CTTGCTAGGTCATGGTCAGCTAATCTACAGTATG | 2.48
23 | TCTTGTAGATCAAACGTTAAGAAAGCCGAAGCCT | 0.0712
24 | GATACAGGGTCAGCTAGATGCCAGAGTATGGAAA | 3.4
25 | CGTACAGGGTCAGCTAGGCCAGAGTAGGGACGGC | 3.32
26 | ATCGAAAGGTCGAGGTGAGTCTAGAGAAAGGGAA | 3.67
27 | TATAGTTGGTCACGGAGGTCACACACGACGGGTA | 4.48
28 | CGAACGAGGGCATGAGTTGATAGTAAATGCCGAT | 0.644
29 | CCTACTGAGCCAAGGTCATTGATCAGTCAAAGCA | 3.64
30 | ATCTCTTGGTAAAGATAGTTCAGTGAATGCAAAT | 0.962
31 | TCTATTAGTTGAGTAGGGCAACCGAAACAGCGGA | 0.248
32 | TCATATAGGTAATACTGGTGAAAGTCGGCATCTA | 0.73
33 | GGAAAGAGGGCATTCGAGTTGATAGCATGGCGAT | 1.75
34 | TCTTGTATATCAATAGAGGTTAAGAAAGTGCGCT | 1.54
35 | TCTCGGAGGACAAGAAAGGTCAGAGCTCGACATC | 4.02
36 | CCTATTAGTTGACTATAAGGGCAACCGAAGCTCG | 0.501
37 | AGAACGAGGGCACGCTGAGTTGATAGGAGAGTAG | 0.906
38 | ACTATTAGTTGAGACGAGGGAAACCGATAGGTTG | 0.0368
39 | GGAACGAGGGCAAGTTGAGAGCAGAGTTTGATGG | 0.482
40 | CGTCAAAGTTCAATTAAGGTAACGTAAAGCACGC | 3.88

Test system: RARa homodimer (NR concentration 270 nM)
Assay: as above
How it was run: as §1

Row | Sequence | PBM binding z-score
41 | CCTACTGGGCCATTCAGAGGTCATTTATCATATG | 0.704
42 | CCGAGTAGCTTATGGGGCATTCAGGCAACGGTGA | -0.432
43 | CCTACTGGGCCATTTAGAGGTCATTGATCATATG | 0.647
44 | CGAACGAGGGCATGAGTTGGTAGCAAATGCCGAT | -0.55
45 | TATACAGGTTCAAAGGCCAGAGTACGAATGTCGA | 1.41
46 | CCGACTCGGGCAAGGTTACCATAACGCACAGCCA | -0.459
47 | CCTACCGGGCCACGAAAGGTCATTGATTCAGTGA | 0.144
48 | TGAATGAGGTTAAAGATCAGAGAACGTGGCGTCG | 0.124
49 | TCCGCTAGGTCAACGATGGTCAGCTAATCTGCTA | -0.297
50 | GCGACTGGGGCAAAGCAGGTTACCAAAAGGTTGG | -0.773
51 | CCTACTGGGCCATCAGGTAATTGATATCAACGTT | -0.0481
52 | TCATATAAGTAAATGCTAGGTGAAAGTCCGATCT | 1.78
53 | CCGAGTAGGTTATGGGGCACTCAGGCAACGGTGA | -0.134
54 | TCTTGTAGATCATTAGAGGTTAAGAAAGTGCGCT | 0.575
55 | ATATGTAGGTTAAGGGTCATTGAGGTTGGTTCGC | 2.44
56 | ACTAGCAGGCCAAGGGGCACTCAAGATTAGTCCG | -0.844
57 | TAGCCGAGGTCAGATCGGGCCAGTATACGCTATA | -0.0454
58 | GCGACAGGGGCAAAGCAGGTTACCATAAGGTTGG | -0.459
59 | CCTTACGGGTCACTGATAGGTTATAGCATTTGGA | 1.27
60 | CCTACTGGGCCCCGAAAGGTCATTGATTCAGTGA | 1.3

Row | Sequence | PBM binding z-score
61 | ACTATTAGTTGACATAGGGCAACCGATACGACGC | 0.879
62 | CTTGCTAGGTCATGGTCAGCTAATCTACAGTATG | 0.17
63 | TCTTGTAGATCAAACGTTAAGAAAGCCGAAGCCT | -0.409
64 | GATACAGGGTCAGCTAGATGCCAGAGTATGGAAA | 0.348
65 | CGTACAGGGTCAGCTAGGCCAGAGTAGGGACGGC | -0.147
66 | ATCGAAAGGTCGAGGTGAGTCTAGAGAAAGGGAA | 0.714
67 | TATAGTTGGTCACGGAGGTCACACACGACGGGTA | 1.98
68 | CGAACGAGGGCATGAGTTGATAGTAAATGCCGAT | -0.245
69 | CCTACTGAGCCAAGGTCATTGATCAGTCAAAGCA | 1.47
70 | ATCTCTTGGTAAAGATAGTTCAGTGAATGCAAAT | 0.477
71 | TCTATTAGTTGAGTAGGGCAACCGAAACAGCGGA | -0.221
72 | TCATATAGGTAATACTGGTGAAAGTCGGCATCTA | 0.536
73 | GGAAAGAGGGCATTCGAGTTGATAGCATGGCGAT | 0.298
74 | TCTTGTATATCAATAGAGGTTAAGAAAGTGCGCT | 0.672
75 | TCTCGGAGGACAAGAAAGGTCAGAGCTCGACATC | 0.689
76 | CCTATTAGTTGACTATAAGGGCAACCGAAGCTCG | 1.22
77 | AGAACGAGGGCACGCTGAGTTGATAGGAGAGTAG | -0.652
78 | ACTATTAGTTGAGACGAGGGAAACCGATAGGTTG | 0.655
79 | GGAACGAGGGCAAGTTGAGAGCAGAGTTTGATGG | -0.172
80 | CGTCAAAGTTCAATTAAGGTAACGTAAAGCACGC | 1.69
